Tau fibril FP: tau fibrillization inhibition (FP); Potency, µM (series often up to 57.7 µM), without a hit: at the highest dose activity, negative = inhibition, actives largely listed as inhibitors; actives 0.39% (n = 280,000); AID 1468; P10636; K18 P301L tau heparin fibrillization, Alexa594 FP, 6 h; note: nearly all actives have a fitted effect of over 55% in size
Target sequence (P10636 561-689 P618L limits assumed): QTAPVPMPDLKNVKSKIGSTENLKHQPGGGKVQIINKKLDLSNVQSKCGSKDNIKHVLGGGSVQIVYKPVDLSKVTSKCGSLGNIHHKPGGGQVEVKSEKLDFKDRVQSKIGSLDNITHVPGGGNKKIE
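Steps: dispense K18 P301L tau (15 uM plus 0.24 uM Alexa 594 tracer, final) in pH 7 sodium acetate; add compound; add heparin (20 uM final); incubate 6 hr, 37 C; add ThT (30 uM final); after 1 hr ambient, read FP.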
VDR inh: inhibitors of human vitamin D receptor | VDR-SRC2-3 peptide fluorescence polarization, 2 h | Potency, µM, for the others: max response, negative = inhibition, hits mostly inhibitors | actives 0.93% (n = 400,000) | P11473
Target sequence (P11473 whole entry, looked up): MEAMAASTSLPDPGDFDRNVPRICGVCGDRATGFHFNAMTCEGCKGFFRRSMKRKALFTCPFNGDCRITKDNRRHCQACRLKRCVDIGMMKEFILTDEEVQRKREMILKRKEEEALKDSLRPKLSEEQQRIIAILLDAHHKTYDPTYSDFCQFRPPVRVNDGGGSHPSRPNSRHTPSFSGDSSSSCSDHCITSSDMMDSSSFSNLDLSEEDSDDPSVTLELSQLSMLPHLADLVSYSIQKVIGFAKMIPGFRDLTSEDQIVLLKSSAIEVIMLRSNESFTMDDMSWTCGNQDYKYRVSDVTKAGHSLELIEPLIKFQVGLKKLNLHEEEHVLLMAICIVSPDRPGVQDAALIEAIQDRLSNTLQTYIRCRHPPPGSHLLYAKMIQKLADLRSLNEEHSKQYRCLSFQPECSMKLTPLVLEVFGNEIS
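Measured by FP: displacement of SRC2-3 coactivator peptide from VDR by library compounds, following a two-hour ambient incubation.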
Tau fluor counter: counter-screen for tau fibril formation inhibitors | AID 1463 | actives 0.93% (n = 280,000) | tau K18 P301L Alexa594 fluorescence, heparin fibrillization | Potency, µM (doses to about 57.7 µM), inactives show at the highest dose activity change, negative = decrease; note: nearly all actives have a fitted effect of over 55% in size
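Human tau K18 P301L (15 uM unlabeled, 0.24 uM Alexa 594-labeled) in 100 mM sodium acetate pH 7 with 20 uM heparin, 6 hr at 37 C. ThT 30 uM added, 1 hr ambient; Alexa 594 FP and total fluorescence read at 555/632 nm.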
Tau fibril ThT: tau fibrillization inhibition (ThT binding); Potency, µM (titrated, usually from 57.4 µM), for the others: at the top dose activity, negative = inhibition, usual class: inhibitors; AID 1460; P10636; recombinant tau K18 P301L, heparin-induced fibrillization, ThT fluorescence; actives 2.1% (n = 270,000); note: nearly all actives have a fitted effect of over 55% in size
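Using a mix of unlabeled (15 uM) and Alexa 594-labeled (0.24 uM) tau K18 P301L, heparin-triggered fibrillization over 6 hr at 37 C was scored by ThT fluorescence.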
Sfp PPTase inh: Sfp phosphopantetheinyl transferase inhibition; Q9F4F7; AID 1490; Biochemical Sfp PPTase activity, qHTS; actives 3.5% (n = 310,000); Potency, µM, without a hit: largest response in the series, negative = inhibition, most hits filed as inhibitors;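 note: the enzyme is Sfp with the accession as filed and its product quenches rhodamine fluorescence; 0% = enzyme reaction without inhibitor and -100% = no enzyme wells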
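Reaction rates are the 30-min fluorescence difference (ex 525, em 598 nm) in wells containing 15 nM Sfp, 5 uM rhodamine-CoA and 12.5 uM BHQ-2-YbbR at pH 7.6 with 10 mM MgCl2.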
PLK1 PBD block: inhibitors of human PLK1 polo-box domain binding. Plk1 PBD binding of FITC phosphopeptide, fluorescence polarization. actives 2.8% (n = 360,000). P53350. Potency, µM, for inactives: max response, negative = inhibition, actives largely listed as inhibitors; note: series mostly up to about 57 µM; nearly all actives have a fitted effect of over 65% in size
The depositor's hits bear a star; ? = inconclusive; . = no result shown; [ ] = remark or other dose. Hits are enriched below; roughly 6% of the tested compounds scored in any of these assays. Calls come from the whole dose curve; as a rule, active = well fitted curve in the direction sought with a large enough effect; inconclusive = small, poorly fitted or top-dose-only effect, or another doubt; inactive = no such curve, though single readings can be large; an effect the other way counts as inactive or inconclusive. Unless noted, % is set by controls: 0 for no effect and ±100 for the full control effect; potency is the fitted concentration of half-maximal effect.

SMILES	Tau fibril FP	VDR inh	Tau fluor counter	Tau fibril ThT	Sfp PPTase inh	PLK1 PBD block
CCCCSCCCNC(=O)c1c[nH]c2ccc(S(=O)(=O)Nc3cccc(OC)c3)cc2c1=O	2µM*	3%	?	5%	.	.
O=c1[nH][nH]c(=S)n1-c1ccccc1C(F)(F)F	-6%	.	-3%	?	7.9µM*	.
O=C(NC(=S)Nc1cccc([N+](=O)[O-])c1)c1ccco1	3%	-13%	-1%	-4%	?	-10%
Cc1nc(SCc2ccc([N+](=O)[O-])cc2)n[nH]1	.	14%	.	.	25%	-16%
CCOc1cc2c(C#N)c(N(CC)CC)nc(N)c2c(N)n1	.	45µM*	.	.	.	-3%
Cc1[nH][nH]c(=O)c1C(c1cc(Br)ccc1O)c1c(C)[nH][nH]c1=O	.	?	.	.	14%	24µM*
CCOc1ccc(OCC(=O)OCC(=O)N2CCN(S(=O)(=O)c3ccc(C)cc3C)CC2)cc1	.	-6%	.	.	.	-10%
CCCCCC(=O)Nc1ccc(-c2csc(C)n2)cc1	-4%	-5%	0%	6%	-55%	-4%
COc1cccc(-n2c(SCC(N)=O)nc3c([nH]c4ccccc43)c2=O)c1	3%	20%	-7%	-17%	20µM*	-2%
COc1ccccc1CNC(=O)CCNS(=O)(=O)c1ccc2[nH]c(=O)oc2c1	.	-16%	.	.	19%	34µM*
CCCOc1ccc(S(=O)(=O)NCCN2CCOCC2)c2ccccc12	3%	-6%	1%	-9%	3%	-16%
Cc1nc(NC(=O)c2ccc(Cl)cc2)sc1-c1csc(Nc2cccc(F)c2)n1	?	.	13µM*[quencher]	7.1µM*	5%	.
COc1ccccc1CNC(=O)[C@H](C)NC(=O)C1CCN(C(=O)[C@@H](N)CC(C)C)CC1	.	-3%	.	.	12%	-4%
CCN1C(=O)S/C(=C/c2ccsc2)C1=O	8%	1%	-5%	-5%	-12%	-4%
O=C(Nc1ccc2oc(-c3cccc4c(Br)cccc34)nc2c1)c1ccc(F)cc1	?	-18%	-22%	-14%	.	.
Cc1cccc(C)c1NC(=O)Cn1c(=O)n(Cc2ccccc2Cl)c(=O)c2cccnc21	-12%	-13%	8%	12%	.	.
CCOc1ccc(OCC)c(C2C(C#N)=C(N)N(c3cccnc3)C3=C2C(=O)CC(C)(C)C3)c1 (stereo not given)	-11%	8%	-4%	?	32µM*	-7%
Cc1ccc(NNC(N)=S)cc1Cl	-12%	79µM*	-8%	?	13µM*	-22%
CCNC(=S)NNC(=O)c1cccn(Cc2ccc(Cl)cc2Cl)c1=O	-8%	-3%	-8%	-10%	13%	-13%
O=C(/C=C/Sc1ccccc1)c1ccccc1	?	-86%	-20%	?	-2%	13µM*
CCC(C)(C)c1ccc(Oc2cccc(C(=O)O)c2)cc1	3%	-12%	-9%	-9%	18%	?
CN(C)/N=C/c1ccc(Sc2ccccc2[N+](=O)[O-])o1	4%	-18%	?	?	-3%	6µM*
COc1ccc(C(=O)C(/C=N/O)=N/Nc2ccc(F)cc2)cc1	17%	-6%	-19%	?	-2%	-8%
COc1ccc2nc(-c3ccccc3)cc(OC)c2c1	-4%	-3%	-12%	-8%	3%	-4%
COc1ccc(C(=O)N/C(=C\c2ccc(SC)cc2)C(=O)NCCCn2ccnc2)cc1OC	.	-18%	.	.	.	-1%
SMILES	Tau fibril FP	VDR inh	Tau fluor counter	Tau fibril ThT	Sfp PPTase inh	PLK1 PBD block
COc1ccc(N2CCN(C(=O)c3oc4ccccc4c3NC(=O)Cc3cccc(OC)c3)CC2)cc1	.	-21%	.	.	9%	-3%
CCCCC[C@@H]1C=C(C(=O)O)[C@H](c2ccc(Cl)c(Cl)c2)N1S(=O)(=O)c1ccc(C)cc1	.	?	.	.	.	27µM*
COc1cccc(N2C(=O)N(Cc3ccc(C#N)cc3)c3ccccc3S2(=O)=O)c1	-10%	6%	-14%	13%	.	.
O=C(Nc1ccc2ccccc2c1)c1ccc(Cl)cc1	.	-10%	.	.	5%	-15%
CCN1CCN(c2cc(C)c3cc(NC(=O)/C=C/c4cccc(Cl)c4)ccc3n2)CC1	3%	26%	3.5µM*[quencher]	3.2µM*	.	.
CCC(C)CCCCC(=O)NC(CCN)C(=O)NC(C(=O)NC(CCN)C(=O)NC1CCNC(=O)C(C(C)O)NC(=O)C(CCN)NC(=O)C(CCN)NC(=O)C(CC(C)C)NC(=O)C(Cc2ccccc2)NC(=O)C(CCN)NC1=O)C(C)O (stereo not given)	0%	0%	-22%	-13%	28µM*	.
CCOc1ccc(S(=O)(=O)Nc2cc(Sc3ncn[nH]3)c3oc(=O)sc3c2)cc1	?	.	?	?	7.9µM*	.
COc1cccc(C=Nc2cccnc2)c1O	0%	.	-8%	?	4%	.
CC(C)c1ccc2nc3sc(C(=O)N4CCc5ccccc5C4)c(N)c3cc2c1	8%	-14%	?	13µM*	-30%	-14%
CCCOC(=O)c1ccc(O)c(OC)c1	-1%	-4%	-15%	-13%	-7%	-30%
COc1ccc(NC(=S)Nc2ccccc2)cc1	3%	-24%	-1%	1%	-6%	0%
C=CCN(CC=C)C(=O)c1c(OC)cccc1OC	-2%	5%	-8%	-6%	0%	-6%
O=C1CCCC2=C1C(c1ccc(Br)cc1)c1c([nH]c(=S)[nH]c1=O)N2 (stereo not given)	2%	?	-16%	-17%	-94%	27µM*
COc1ccc(C(C)=O)cc1Cn1c(C)c(C(=O)NCCC#N)sc1=O	.	.	.	.	.	-1%
Cc1ccc(NS(=O)(=O)c2cc(N)ccc2Cl)c(C)c1	10%	-17%	-13%	-4%	-20%	24µM*
CN(C)c1cc(Cl)c2nonc2c1N	?	?	?	25µM*	89µM*	-18%
COc1ccc(N/N=C(/C)c2cnnc(-c3ccccc3)n2)cc1	11%	-11%	?	2.8µM*	-23%	12%
CCC1Nc2ncnc(N3CCc4ccccc4C3)c2N(Cc2ccc(Br)cc2)C1=O (stereo not given)	.	.	.	.	.	1%
Cc1cc(C=O)c(C)n1-c1cccc(C(=O)O)c1	2%	-19%	-5%	-10%	8%	-24%
COc1ccccc1C(=O)Nc1ccc2c(c1)CCCN2C(=O)c1ccccc1	.	?	.	.	2%	24µM*

High-throughput results: PubChem, National Center for Advancing Translational Sciences (NCATS)
